Tests used:
CHO = experiment: % viability of CHO cells (MTT); higher = less toxic; conditions: 48 h
How it was run: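 Viability was given as a percentage of untreated cells and measured colorimetrically by the tetrazolium (MTT) assay. Before this, CHO cells at 10^6 cells/well in 200 µL attached overnight, then received fresh medium containing compound at 2 or 20 µM for 48 h.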

HepG2-A16-CD81 = experiment: % inhibition of HepG2 viability (CellTiter-Glo); higher = more toxic; conditions: 5 µM;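 further: HepG2-A16-CD81 hepatoma cells plated as in the liver-stage assay but without sporozoites, with DMSO wells as negative and 25 µM puromycin as positive control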
[1] = test system: Plasmodium falciparum NF54 stage IV/V gametocytes; experiment: % inhibition of gametocyte viability (PrestoBlue); higher = more inhibition; conditions: 48 h
How it was run: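 Values are percent inhibition of gametocyte viability, normalised to vehicle and kill controls in a single run. Stage IV/V NF54 gametocytes (2% gametocytaemia, 5% haematocrit, 100 µL/well) were held with compound at 1 or 5 µM for 48 h at 37 °C, stationary and hypoxic. Viability was read as 612 nm fluorescence on 70 µL of supernatant after a 2 h incubation with 10 µL PrestoBlue.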

[2] = test system: Plasmodium falciparum NF54 asexual blood stage; experiment: % inhibition of asexual blood stage proliferation (pLDH); higher = more inhibition; conditions: 72 h
How it was run: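 Using 96-well plates, the screen was run twice on separate occasions with Plasmodium falciparum NF54 ring-stage cultures at 1% haematocrit and 2% parasitaemia. Each culture was exposed to compound at 2 or 20 µM for 72 h at 37 °C under a gas mix of 4% CO2, 3% O2 and 93% N2. After incubation, the parasite lactate dehydrogenase assay was read colorimetrically at 620 nm. From this readout, percent inhibition of asexual proliferation was derived against control wells.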

[3] = test system: Plasmodium falciparum NF54 stage IV/V gametocytes; experiment: % inhibition of gametocyte viability (ATP bioluminescence); higher = more inhibition; conditions: 24 h
How it was run: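 Viability of stage IV/V NF54 gametocytes is given as percent inhibition, normalised to control wells in a single run. Gametocytes enriched on density gradients were seeded at 30,000 per well in 96-well plates with compound at 1 or 5 µM and held at 37 °C for 24 h. ATP was then read with the Promega BacTiter Glo bioluminescence system.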

[4] = test system: Plasmodium falciparum NF54 stage IV/V gametocytes; experiment: % inhibition of gametocyte viability (luciferase reporter); higher = more inhibition; conditions: 48 h
How it was run: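 Percent inhibition was normalised to controls from a single run. Stage IV/V gametocytes of the NF54-Pfs16-GFP-Luc line, at 2% gametocytaemia and 2% haematocrit, were exposed to compound at 1 or 5 µM for 48 h at 37 °C under stationary, hypoxic conditions. Luminescence was then read from 30 µL lysate mixed with 30 µL Promega luciferin substrate on a GloMax-Multi+ reader with 10 s integration.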

Row | Structure (SMILES) | % viability of CHO cells (CHO; 2 µM) [%] | % viability of CHO cells (CHO; 20 µM) [%] | % inhibition of HepG2 viability (HepG2-A16-CD81) [%] | % inhibition of gametocyte viability ([1]; 1 µM) [%] | % inhibition of gametocyte viability ([1]; 5 µM) [%] | % inhibition of asexual blood stage proliferation ([2]; 2 µM) [%] | % inhibition of asexual blood stage proliferation ([2]; 20 µM) [%] | % inhibition of gametocyte viability ([3]; 1 µM) [%] | % inhibition of gametocyte viability ([3]; 5 µM) [%] | % inhibition of gametocyte viability ([4]; 1 µM) [%] | % inhibition of gametocyte viability ([4]; 5 µM) [%]
1 | C[C@@]1(O)[C@H](O)[C@@H](CO)O[C@H]1n1ccc2c(N)ncnc21 | 127 | 92 | -1.39 | < 0 | 2.26 | 14.8 | 43.2 | 12.3 | 7.84 | 1.8 | < 0
2 | C[C@H]1CC[C@]2(NC1)O[C@H]1C[C@H]3[C@@H]4CC[C@H]5C[C@@H](O)CC[C@]5(C)[C@H]4CC[C@]3(C)[C@H]1[C@@H]2C | 105 | 117 | -5.8 | 13.5 | 28.1 | 35.3 | 33.7 | < 0 | < 0 | 14.1 | 0.706
3 | COC(=O)Nc1nc2ccccc2[nH]1 | 99.1 | 110 | -1.93 | < 0 | < 0 | 6.96 | 10.6 | 1.54 | < 0 | < 0 | < 0
4 | COc1cc(C(C)(C)CCCC(C)C)cc(OC)c1OC | 108 | 76.7 | 7.92 | 11.5 | 6.64 | -22 | 48.9 | 2.47 | < 0 | 8.33 | < 0
5 | CN1C(=O)C(c2ccccc2)C(=O)N(c2ccccc2)c2cc(C(F)(F)F)ccc21 (stereo not drawn) | 95.2 | 110 | 3.09 | 20.2 | 14.5 | -15.6 | 32.9 | < 0 | < 0 | 11.6 | < 0
6 | COc1ccccc1CN[C@H]1C2CCN(CC2)[C@H]1C(c1ccccc1)c1ccccc1 | 102 | 117 | -1 | 17.5 | 8.85 | -2.68 | 93 | 7.68 | 29.7 | 15.2 | < 0
7 | CCCCc1ccc(C(=O)O)nc1 | 90.2 | 130 | -0.607 | < 0 | 2.97 | 83.3 | 44 | 5.47 | < 0 | 7.1 | 6.9
8 | CC(C)Oc1cccc(NC(=O)c2ccccc2C(F)(F)F)c1 | 88.6 | 112 | 3.41 | 2.75 | < 0 | 2.15 | 9.83 | 3.08 | < 0 | < 0 | < 0
9 | C[N+]1(C)CCCC(OC(=O)C(O)(c2ccccc2)c2ccccc2)C1 (stereo not drawn) | 122 | 140 | -0.474 | 23.3 | 9.34 | 26 | 73.9 | < 0 | < 0 | < 0 | 3.73
10 | NC1(C(=O)O)CCP(=O)(O)CC1 (stereo not drawn) | 113 | 81.6 | -2.82 | < 0 | < 0 | 12.3 | 13.4 | < 0 | < 0 | < 0 | 9.64
11 | Nc1c(C(=O)NCc2ccco2)c2nc3ccccc3nc2n1CCN1CCCCC1 | 104 | 57.3 | 10.7 | 23.5 | 46.1 | 77.4 | 116 | 51.4 | 59.7 | 13.7 | 0.236
12 | O=C(NC12CC3CC(CC(C3)C1)C2)c1cc2ccccc2[nH]1 | 103 | 134 | 5.16 | 36.4 | 12.5 | 35 | 73.8 | < 0 | < 0 | < 0 | < 0
13 | CCN1CCN(Cc2nc3ccc([N+](=O)[O-])cc3c(=O)n2-c2ccccc2F)CC1 | 105 | 105 | -4.34 | < 0 | < 0 | 33 | 24.4 | 13.8 | 17.7 | 9.48 | < 0

Reference: the supplement of paper PMC7801607
